NS1 inh – inhibitors of influenza NS1 protein function; Potency, µM (series often up to 46.1 µM); actives 0.4% (n = 270,000); also: actives are rising curves; nearly all actives have a fitted effect of over 50% in size
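S. cerevisiae expressing influenza A NS1, grown in glucose, washed, then diluted 1:100 into pH 6.0 -URA galactose medium with 23 nl compound. Growth recovery read as OD600; NS1-free strain serves as control.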
Pf growth 96h – P. falciparum growth inhibition at 96 hour, primary screen for plastid delayed-death inhibitors | P. falciparum luciferase reporter growth, 96 h | Potency, µM (doses to about 28.7 µM), actives largely listed as inhibitors | actives 6.9% (n = 320,000) | AID 504834; active = well fitted inhibition curve with a large enough effect; inconclusive = small, poorly fitted or top-dose-only effect, or another doubt; inactive = no such curve, though single readings can be large or run the other way
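Infected RBCs, 2% Hct / 0.05% parasitemia final; luciferase-reporter P. falciparum; cpd 96 h, 37 C, 5% CO2; luciferase detection reagent; luminescence.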
Pf growth 48h – inhibits P. falciparum growth in the first generation, 48 h. Potency, µM (doses to about 28.7 µM), hits mostly inhibitors. actives 5.9% (n = 310,000). P. falciparum luciferase growth in erythrocytes, 48 h; active = well fitted inhibition curve with a large enough effect; inconclusive = small, poorly fitted or top-dose-only effect, or another doubt; inactive = no such curve, though single readings can be large or run the other way
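Firefly luciferase activity from engineered P. falciparum reports growth; inhibitors lower the luminescent signal. Cultures contained 2% hematocrit erythrocytes at 0.1% final parasitemia.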
SARS PLP yeast – inhibitors of SARS-CoV papain-like protease in yeast. S. cerevisiae expressing SARS-CoV PLpro, growth rescue. Potency, µM (top dose mostly 32.9 µM), hits mostly activators. actives 0.19% (n = 330,000). AID 485353; also: nearly all actives have a fitted effect of over 55% in size
A number is an active result; . = inactive; ? = inconclusive; / = no result shown; ! = a repeat was not active; [ ] = remark or other dose. Compounds with a hit are over-represented: about 10% of the library has one in this group of screens. Unless noted, calls follow the shape of the full dose curve.

SMILES | NS1 inh | Pf growth 96h | Pf growth 48h | SARS PLP yeast
Cc1cc2[nH]c(=O)c(=O)[nH]c2cc1S(=O)(=O)N1CCN(c2cccc(C)c2C)CC1 | . | 4.65µM | ? | .
CCOC(=O)c1c(C)[nH]c(C(=O)COC(=O)CNC(=O)c2ccc(Cl)cc2Cl)c1C | . | . | . | .
ClC(Br)=C(n1cnc2ccccc21)n1cnc2ccccc21 | . | . | 10µM | .
CC1=C(C(=O)OC(C)C)C(c2cccs2)NC(=O)N1 (stereo not drawn) | / | . | . | .
O=C1C(Cc2ccccc2)Nc2ncnc(N3CCN(c4ccccc4)CC3)c2N1Cc1ccccc1 (stereo not drawn) | / | 2.9µM | 2.9µM | .
Clc1cccc(-c2ccc(C=Nc3ccc(N4CCOCC4)cc3)o2)c1 | . | 10µM | . | .
CC1(C)Cc2c(C#N)c(SCCOc3ccccc3)nc(N3CCOCC3)c2CO1 | . | 8.28µM | 11.7µM | .
Cc1ccc(C(=O)NCCc2ccc(S(=O)(=O)N3CCCC3)cc2)cc1 | . | . | . | .
CCOC(=O)c1ccccc1NC(=O)CSc1nnc(COc2ccccc2C)n1C | . | ? | 13µM | .
CC(C)Cn1c(N)c(C(=O)NCCN2CCOCC2)c2nc3ccccc3nc21 | . | . | 3.7µM | .
Cc1cccc(NC(=O)c2cnc3ccccn3c2=O)c1 | . | 11.7µM | . | .
CCOC(=O)c1c(SCC(=O)Nc2nc(C)cs2)nc(=O)[nH]c1C | . | 4.65µM | . | .
CCCOc1ccccc1C1CC(=O)NC(C)=C1C(=O)OCC(C)C (stereo not drawn) | . | . | ? | .
CCCS(=O)(=O)N1CCC(C(=O)NCCCOC(C)C)CC1 | . | 9.3µM | . | .
CN(C)C(=O)CCC(=O)N1CCCC(C(=O)c2ccc3c4c(cccc24)CC3)C1 (stereo not drawn) | . | 14.7µM | . | .
CC1CCCC(NC(=O)C2CCN(S(=O)(=O)c3cnc[nH]3)CC2)C1C (stereo not drawn) | . | . | . | .
CC1CCN(CCc2nc3cc(NC(=O)COc4ccc([N+](=O)[O-])cc4)ccc3n2C)CC1 | . | ? | 3.7µM | .
c1ccc(-c2cc(-c3ccccc3)[n+](-c3ccccc3)c(-c3ccccc3)c2)cc1 | . | 0.37µM | 0.29µM | .
CCN(CC)c1ccc(/C=C/C(=O)c2cccnc2)cc1 | / | ? | 0.928µM | .
O=C(Nc1cccc(Br)c1)c1cc(S(=O)(=O)N2CCOCC2)cs1 | . | . | ? | .
CCOC(=O)C1(CCOc2ccccc2)CCN(Cc2cccc(OC)c2OC)CC1 | . | 10.4µM | ? | .
O=C(N1CCOCC1)N1CCc2ccccc21 | . | 12µM | . | .
Cc1nn2c(N3CCN(CCO)CC3)c3c(nc2c1-c1ccccc1)CCCC3 | . | ? | 8.3µM | .
Cc1ccccc1Cn1c(-c2cncs2)nc2ccccc21 | . | . | 1.5µM | .
CCC(O)C1CCN(Cc2cn(Cc3ccccc3)nc2-c2cc3ccccc3o2)CC1 (stereo not drawn) | . | . | 5.2µM | .
SMILES | NS1 inh | Pf growth 96h | Pf growth 48h | SARS PLP yeast
NC(=O)COc1ccc2oc(=O)cc(-c3cc4ccccc4o3)c2c1 | . | . | . | ?
COc1ccc(OC)c(N(C)S(=O)(=O)c2ccc3c(c2)N(C(C)=O)CCO3)c1 | . | . | . | .
c1ccc(C[C@H]2CN=C(Nc3ccccc3)N2CCCC2CCCC2)cc1 | . | ? | ? | .
Cc1ccc2c(c1)c(C)c(C)n2CC(O)CN1CCOCC1 (stereo not drawn) | . | . | 12µM | .
COCCn1nnnc1SCC(=O)Nc1ccc2c(c1)OCO2 | . | . | . | .
O=C(c1ccco1)N1CCc2ccccc21 | / | . | . | .
CC(C)Cn1cc(C(=O)N2CCN(c3ccccn3)CC2)c2c3ccccc3n(C)c2c1=O | . | 9.28µM | 7.38µM | .
COC(=O)CCCC(=O)N1CCC(CO)(CCc2ccccc2)CC1 | . | ? | . | /
CCOc1ccc(CNC2CCCCCCC2)cc1OC | . | ? | . | .
CS(=O)(=O)c1ccc(Cl)c(NC(=O)CCN2C(=O)C3CC=CCC3C2=O)c1 (stereo not drawn) | / | . | . | .
OCC1(Cc2ccccc2C(F)(F)F)CCN(Cc2ccc3c(c2)CCO3)CC1 | . | ? | 12µM | .
O=C(CN1CCN(c2ncccn2)CC1)N1CCN(C(c2ccccc2)c2ccccc2)CC1 | . | / | / | /
CCCc1c(OCCCCc2nn[nH]n2)ccc(C(C)=O)c1O | . | 11µM! | ? | .
C/C(=N\N=C1/NC(=O)C(C)S1)c1ccc([N+](=O)[O-])cc1 (stereo not drawn) | . | . | . | .
COc1ccc(Cl)cc1S(=O)(=O)N(C)CC(=O)N1CCCC1 | . | 5.9µM | . | .
CCCCNc1c(-c2ccc(SC3CCCCC3)cc2)nc2cnccn12 | / | / | / | .
C/C(=N\Nc1nccnc1Cl)c1ccc(O)cc1 | . | 7.4µM | . | .
CN(Cc1c(F)cccc1Cl)C(=O)c1ccc(NS(=O)(=O)c2ccc3[nH]c(=O)[nH]c3c2)cc1 | / | ? | . | .
CCOc1cc(-c2nccc3cc(OC)c(OC)cc23)cc(OCC)c1OCC | . | 10.7µM | 10.4µM | .
CCOc1ccc(CN2CCNC(=O)C2CC(=O)NCc2csc(C)n2)cc1 (stereo not drawn) | . | 3.29µM | . | .
CCN(CCN(C)C)C(=O)C1CCN(S(=O)(=O)c2c(C)noc2/C=C/c2ccccc2F)CC1 | . | . | 9.3µM | .
Cc1ccccc1NC1c2ccccc2C(=O)N1Cc1ccco1 (stereo not drawn) | . | 8.28µM | / | .
NC(=O)c1cc([N+](=O)[O-])ccc1NCCc1ccccc1 | . | 13.1µM | . | .
O=C(CN1C(=O)NC(c2ccccc2)(c2ccccc2)C1=O)NC1CCS(=O)(=O)C1 (stereo not drawn) | / | . | . | .
C=C(C)CSc1nc2sc3c(c2c(=O)n1C1CCCCC1)CCN(C)C3 | . | 1.04µM | 1.47µM | .
SMILES | NS1 inh | Pf growth 96h | Pf growth 48h | SARS PLP yeast
Cc1ccccc1OCc1nnc(SCC(=O)NCc2ccccc2)n1C | . | / | . | .
S=c1[nH]nc(-c2ccncc2)n1/N=C/c1cccc(Cl)c1 | . | . | ? | .
COCc1c(C(=O)N/N=C/c2c[nH]c3ccccc23)nnn1-c1nonc1N | . | ? | . | .
O=C(Nc1ccc(N2CCN(C(=O)c3cccs3)CC2)cc1)c1ccco1 | . | ? | . | .
COc1ccc(N=c2oc3cc(O)ccc3cc2C(=O)Nc2ccccn2)cc1OC | / | . | 4.7µM | .
O=C(O)CCn1c2c(c3ccccc31)C[C@H](NS(=O)(=O)c1ccc(F)cc1)CC2 | / | . | . | /
Cc1ccc(S(=O)(=O)N2CCCC2)cc1C(=O)N1CCN(Cc2ccccc2)CC1 | . | ? | . | .
Cc1ccccc1Nc1nc(N)nc(CSc2nc3ccccc3c(=O)n2CCCO)n1 | . | / | 7.38µM | .

Compound activity deposited in PubChem BioAssay by National Center for Advancing Translational Sciences (NCATS).
